# Test results from the supplement of paper PMC10412459.
# System: K562 SF3B1 K700E vs K562 SF3B1 WT
# Test: surviving fraction ratio K562 SF3B1 K700E / K562 SF3B1 WT (each relative to DMSO); higher = less selective killing of SF3B1 K700E cells
# Conditions: 5 days
# Summary of the method: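 In 384-well plates holding 250 cells per well, isogenic K562 cells bearing an engineered mutant allele and matched wild-type cells received compounds from an in-house 80-compound library 24 h after seeding. Doses were 0.5, 1, 5, 10, 50, 100, 500 and 1,000 nM, with 5 d of continuous culture. Surviving fractions were taken from CellTiter-Glo readings and normalised to DMSO. The value reported is the mutant-over-wild-type ratio of these fractions.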
smiles,measurement,setting,value
CN(C)C/C=C/C(=O)Nc1cc2c(Nc3ccc(F)c(Cl)c3)ncnc2cc1O[C@H]1CCOC1,surviving fraction ratio K562 SF3B1 K700E / K562 SF3B1 WT,0.5nM,0.936
same,surviving fraction ratio K562 SF3B1 K700E / K562 SF3B1 WT,1nM,1.06
same,surviving fraction ratio K562 SF3B1 K700E / K562 SF3B1 WT,5nM,0.796
same,surviving fraction ratio K562 SF3B1 K700E / K562 SF3B1 WT,10nM,0.769
same,surviving fraction ratio K562 SF3B1 K700E / K562 SF3B1 WT,50nM,0.795
same,surviving fraction ratio K562 SF3B1 K700E / K562 SF3B1 WT,100nM,0.679
same,surviving fraction ratio K562 SF3B1 K700E / K562 SF3B1 WT,500nM,0.666
same,surviving fraction ratio K562 SF3B1 K700E / K562 SF3B1 WT,1000nM,0.915
CNCc1ccc(-c2[nH]c3cc(F)cc4c3c2CCNC4=O)cc1,surviving fraction ratio K562 SF3B1 K700E / K562 SF3B1 WT,0.5nM,0.834
same,surviving fraction ratio K562 SF3B1 K700E / K562 SF3B1 WT,1nM,0.856
same,surviving fraction ratio K562 SF3B1 K700E / K562 SF3B1 WT,5nM,0.825
same,surviving fraction ratio K562 SF3B1 K700E / K562 SF3B1 WT,10nM,0.831
same,surviving fraction ratio K562 SF3B1 K700E / K562 SF3B1 WT,50nM,0.897
same,surviving fraction ratio K562 SF3B1 K700E / K562 SF3B1 WT,100nM,0.794
same,surviving fraction ratio K562 SF3B1 K700E / K562 SF3B1 WT,500nM,0.847
same,surviving fraction ratio K562 SF3B1 K700E / K562 SF3B1 WT,1000nM,0.711
COc1cc([C@@H]2c3cc4c(cc3[C@@H](O[C@@H]3O[C@@H]5CO[C@@H](C)O[C@H]5[C@H](O)[C@H]3O)[C@H]3COC(=O)[C@H]23)OCO4)cc(OC)c1O [etoposide],surviving fraction ratio K562 SF3B1 K700E / K562 SF3B1 WT,0.5nM,0.966
same,surviving fraction ratio K562 SF3B1 K700E / K562 SF3B1 WT,1nM,0.974
same,surviving fraction ratio K562 SF3B1 K700E / K562 SF3B1 WT,5nM,0.905
same,surviving fraction ratio K562 SF3B1 K700E / K562 SF3B1 WT,10nM,0.771
same,surviving fraction ratio K562 SF3B1 K700E / K562 SF3B1 WT,50nM,0.842
same,surviving fraction ratio K562 SF3B1 K700E / K562 SF3B1 WT,100nM,1.01
same,surviving fraction ratio K562 SF3B1 K700E / K562 SF3B1 WT,500nM,1.72
same,surviving fraction ratio K562 SF3B1 K700E / K562 SF3B1 WT,1000nM,1.51
NC1(c2ccc(-c3nc4ccn5c(=O)[nH]nc5c4cc3-c3ccccc3)cc2)CCC1,surviving fraction ratio K562 SF3B1 K700E / K562 SF3B1 WT,0.5nM,0.882
same,surviving fraction ratio K562 SF3B1 K700E / K562 SF3B1 WT,1nM,0.849
same,surviving fraction ratio K562 SF3B1 K700E / K562 SF3B1 WT,5nM,0.841
same,surviving fraction ratio K562 SF3B1 K700E / K562 SF3B1 WT,10nM,0.686
same,surviving fraction ratio K562 SF3B1 K700E / K562 SF3B1 WT,50nM,0.61
same,surviving fraction ratio K562 SF3B1 K700E / K562 SF3B1 WT,100nM,0.706
same,surviving fraction ratio K562 SF3B1 K700E / K562 SF3B1 WT,500nM,0.654
same,surviving fraction ratio K562 SF3B1 K700E / K562 SF3B1 WT,1000nM,0.626
CS(=O)(=O)c1ccc(C(=O)Nc2ccc(Cl)c(-c3ccccn3)c2)c(Cl)c1,surviving fraction ratio K562 SF3B1 K700E / K562 SF3B1 WT,0.5nM,1.07
same,surviving fraction ratio K562 SF3B1 K700E / K562 SF3B1 WT,1nM,0.954
same,surviving fraction ratio K562 SF3B1 K700E / K562 SF3B1 WT,5nM,0.96
same,surviving fraction ratio K562 SF3B1 K700E / K562 SF3B1 WT,10nM,0.872
same,surviving fraction ratio K562 SF3B1 K700E / K562 SF3B1 WT,50nM,1
same,surviving fraction ratio K562 SF3B1 K700E / K562 SF3B1 WT,100nM,0.969
same,surviving fraction ratio K562 SF3B1 K700E / K562 SF3B1 WT,500nM,1.01
same,surviving fraction ratio K562 SF3B1 K700E / K562 SF3B1 WT,1000nM,1.07
C[C@@H](Oc1cc(-c2cnn(C3CCNCC3)c2)cnc1N)c1c(Cl)ccc(F)c1Cl,surviving fraction ratio K562 SF3B1 K700E / K562 SF3B1 WT,0.5nM,0.965
same,surviving fraction ratio K562 SF3B1 K700E / K562 SF3B1 WT,1nM,1.06
same,surviving fraction ratio K562 SF3B1 K700E / K562 SF3B1 WT,5nM,0.847
same,surviving fraction ratio K562 SF3B1 K700E / K562 SF3B1 WT,10nM,0.861
same,surviving fraction ratio K562 SF3B1 K700E / K562 SF3B1 WT,50nM,0.652
same,surviving fraction ratio K562 SF3B1 K700E / K562 SF3B1 WT,100nM,0.542
same,surviving fraction ratio K562 SF3B1 K700E / K562 SF3B1 WT,500nM,1.17
same,surviving fraction ratio K562 SF3B1 K700E / K562 SF3B1 WT,1000nM,1.06
CCCCCCCCCCCCCCCC(=O)Nc1ccn([C@@H]2O[C@H](CO)[C@@H](O)[C@@H]2C#N)c(=O)n1 [sapacitabine],surviving fraction ratio K562 SF3B1 K700E / K562 SF3B1 WT,1nM,0.911
same,surviving fraction ratio K562 SF3B1 K700E / K562 SF3B1 WT,10nM,1.11
same,surviving fraction ratio K562 SF3B1 K700E / K562 SF3B1 WT,100nM,0.745
same,surviving fraction ratio K562 SF3B1 K700E / K562 SF3B1 WT,1000nM,1.78
O=C(O)C1(C(=O)O)CCC1.[NH2-].[NH2-].[Pt+2] [carboplatin],surviving fraction ratio K562 SF3B1 K700E / K562 SF3B1 WT,0.5nM,0.765
same,surviving fraction ratio K562 SF3B1 K700E / K562 SF3B1 WT,1nM,0.799
same,surviving fraction ratio K562 SF3B1 K700E / K562 SF3B1 WT,5nM,0.905
same,surviving fraction ratio K562 SF3B1 K700E / K562 SF3B1 WT,10nM,0.829
same,surviving fraction ratio K562 SF3B1 K700E / K562 SF3B1 WT,50nM,0.917
same,surviving fraction ratio K562 SF3B1 K700E / K562 SF3B1 WT,100nM,0.764
same,surviving fraction ratio K562 SF3B1 K700E / K562 SF3B1 WT,500nM,0.917
same,surviving fraction ratio K562 SF3B1 K700E / K562 SF3B1 WT,1000nM,0.762
CCCCCCCCCCCCCCCC(=O)Nc1ccn([C@@H]2O[C@H](CO)[C@@H](O)[C@@H]2C#N)c(=O)n1 [Sapacitabine],surviving fraction ratio K562 SF3B1 K700E / K562 SF3B1 WT,0.5nM,0.952
same,surviving fraction ratio K562 SF3B1 K700E / K562 SF3B1 WT,5nM,0.99
same,surviving fraction ratio K562 SF3B1 K700E / K562 SF3B1 WT,50nM,0.729
same,surviving fraction ratio K562 SF3B1 K700E / K562 SF3B1 WT,500nM,1.27
CC(=O)O[C@H]1C(=O)[C@@]2(C)[C@H]([C@H](OC(=O)c3ccccc3)[C@]3(O)C[C@H](OC(=O)[C@H](O)[C@@H](NC(=O)c4ccccc4)c4ccccc4)C(C)=C1C3(C)C)[C@]1(OC(C)=O)CO[C@@H]1C[C@@H]2O [paclitaxel],surviving fraction ratio K562 SF3B1 K700E / K562 SF3B1 WT,0.5nM,0.866
same,surviving fraction ratio K562 SF3B1 K700E / K562 SF3B1 WT,1nM,0.99
same,surviving fraction ratio K562 SF3B1 K700E / K562 SF3B1 WT,5nM,0.864
same,surviving fraction ratio K562 SF3B1 K700E / K562 SF3B1 WT,10nM,1.42
same,surviving fraction ratio K562 SF3B1 K700E / K562 SF3B1 WT,50nM,2.44
same,surviving fraction ratio K562 SF3B1 K700E / K562 SF3B1 WT,100nM,2.46
same,surviving fraction ratio K562 SF3B1 K700E / K562 SF3B1 WT,500nM,3
same,surviving fraction ratio K562 SF3B1 K700E / K562 SF3B1 WT,1000nM,2.44
CN1CC[C@H](c2c(O)cc(O)c3c(=O)cc(-c4ccccc4Cl)oc23)[C@H](O)C1 [Flavopiridol],surviving fraction ratio K562 SF3B1 K700E / K562 SF3B1 WT,0.5nM,0.8
same,surviving fraction ratio K562 SF3B1 K700E / K562 SF3B1 WT,1nM,0.83
same,surviving fraction ratio K562 SF3B1 K700E / K562 SF3B1 WT,5nM,0.793
same,surviving fraction ratio K562 SF3B1 K700E / K562 SF3B1 WT,10nM,0.847
same,surviving fraction ratio K562 SF3B1 K700E / K562 SF3B1 WT,50nM,0.916
same,surviving fraction ratio K562 SF3B1 K700E / K562 SF3B1 WT,100nM,0.929
same,surviving fraction ratio K562 SF3B1 K700E / K562 SF3B1 WT,500nM,1.89
same,surviving fraction ratio K562 SF3B1 K700E / K562 SF3B1 WT,1000nM,2.25
Cn1cc(C2=Nc3cc(NC(=O)C(N)C4CCCCC4)cc4c3C2=CNNC4=O)cn1 (centres undefined),surviving fraction ratio K562 SF3B1 K700E / K562 SF3B1 WT,0.5nM,0.884
same,surviving fraction ratio K562 SF3B1 K700E / K562 SF3B1 WT,1nM,0.979
same,surviving fraction ratio K562 SF3B1 K700E / K562 SF3B1 WT,5nM,0.826
same,surviving fraction ratio K562 SF3B1 K700E / K562 SF3B1 WT,10nM,0.834
same,surviving fraction ratio K562 SF3B1 K700E / K562 SF3B1 WT,50nM,0.992
same,surviving fraction ratio K562 SF3B1 K700E / K562 SF3B1 WT,100nM,0.621
same,surviving fraction ratio K562 SF3B1 K700E / K562 SF3B1 WT,500nM,0.815
same,surviving fraction ratio K562 SF3B1 K700E / K562 SF3B1 WT,1000nM,1.88
C[C@H](CN(C)C)Oc1nc(Nc2cc3cccc(Cl)c3cn2)cnc1C#N,surviving fraction ratio K562 SF3B1 K700E / K562 SF3B1 WT,0.5nM,0.863
same,surviving fraction ratio K562 SF3B1 K700E / K562 SF3B1 WT,1nM,0.781
same,surviving fraction ratio K562 SF3B1 K700E / K562 SF3B1 WT,5nM,0.786
same,surviving fraction ratio K562 SF3B1 K700E / K562 SF3B1 WT,10nM,0.781
same,surviving fraction ratio K562 SF3B1 K700E / K562 SF3B1 WT,50nM,0.826
same,surviving fraction ratio K562 SF3B1 K700E / K562 SF3B1 WT,100nM,0.784
same,surviving fraction ratio K562 SF3B1 K700E / K562 SF3B1 WT,500nM,0.497
same,surviving fraction ratio K562 SF3B1 K700E / K562 SF3B1 WT,1000nM,0.442
CCC1=C[C@@H]2CN(C1)Cc1c([nH]c3ccccc13)[C@@](C(=O)OC)(c1cc3c(cc1OC)N(C)[C@H]1[C@@](O)(C(=O)OC)[C@H](OC(C)=O)[C@]4(CC)C=CCN5CC[C@]31[C@@H]54)C2 [vinorelbine],surviving fraction ratio K562 SF3B1 K700E / K562 SF3B1 WT,0.5nM,1.02
same,surviving fraction ratio K562 SF3B1 K700E / K562 SF3B1 WT,1nM,0.921
same,surviving fraction ratio K562 SF3B1 K700E / K562 SF3B1 WT,5nM,0.475
same,surviving fraction ratio K562 SF3B1 K700E / K562 SF3B1 WT,10nM,0.385
same,surviving fraction ratio K562 SF3B1 K700E / K562 SF3B1 WT,50nM,1.53
same,surviving fraction ratio K562 SF3B1 K700E / K562 SF3B1 WT,100nM,1.9
same,surviving fraction ratio K562 SF3B1 K700E / K562 SF3B1 WT,500nM,1.97
same,surviving fraction ratio K562 SF3B1 K700E / K562 SF3B1 WT,1000nM,1.89
